HEK293 tox – qHTS of GLP-1 Receptor Inverse Agonists: Cytotox Screen; HEK293 cAMP-luciferase reporter cells, luminescence, 24 h; Potency, µM (doses to about 38.3 µM), usual class: inhibitors; 0.13% of 410,000 active; AID 624418, 2012;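 also: loss of luciferase light is scored as toxicity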
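1536-well qHTS counterscreen of the MLSMR; 200 cells/uL, 12 h pre-incubation, 23 nL cpd, 24 h at 37 deg C 5% CO2, luciferase detection reagent, 12 min RT, luminescence. Inhibition = undesired.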
p53 reactivation – qHTS assay for re-activators of p53 using a Luc reporter. H1299 p53-A138V BP100-luciferase reporter, luminescence, 24 h. 0.063% of 320,000 active. Potency, µM (titrated, usually from 92.2 µM), actives largely listed as activators; also: nearly all actives have a fitted effect of over 45% in size
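H1299 (p53-null), stable ts p53-A138V + BP100-Luc; 1000 cells/well, Opti-MEM/10% FBS; cpd 4 pt, 1:5; 24 h, 37 deg C, 5% CO2; detection reagent 10 min RT; luminescence.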
GLP1R inv ag – qHTS of GLP-1 Receptor Inverse Agonists (Inhibition Mode). Potency, µM (top dose mostly 38.3 µM), hits mostly inhibitors. Glucagon-like peptide 1 receptor (Homo sapiens), P43220. 1.6% of 410,000 active. HEK293 GLP-1R CRE-luciferase, luminescence, 24 h; GLP-1R form is constitutively active; also: nearly all actives have a fitted effect of over 55% in size
Target sequence (P43220 whole entry, looked up): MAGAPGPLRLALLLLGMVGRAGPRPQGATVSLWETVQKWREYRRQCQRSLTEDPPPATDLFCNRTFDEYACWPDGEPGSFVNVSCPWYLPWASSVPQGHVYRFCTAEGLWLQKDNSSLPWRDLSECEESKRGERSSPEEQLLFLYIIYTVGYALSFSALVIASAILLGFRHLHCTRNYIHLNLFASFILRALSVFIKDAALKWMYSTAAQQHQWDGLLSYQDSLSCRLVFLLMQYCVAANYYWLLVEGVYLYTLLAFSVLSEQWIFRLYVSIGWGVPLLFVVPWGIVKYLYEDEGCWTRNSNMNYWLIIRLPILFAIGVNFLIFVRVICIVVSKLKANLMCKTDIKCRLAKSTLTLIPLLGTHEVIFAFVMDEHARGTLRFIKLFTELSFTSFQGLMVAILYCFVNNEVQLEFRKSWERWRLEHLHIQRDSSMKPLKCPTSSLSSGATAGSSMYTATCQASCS
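HEK293 cells stably co-expressing constitutively active GLP-1R and a cAMP-responsive luciferase reporter were seeded in DMEM with 10% Nu serum, given compounds after 12 h, and incubated 24 h at 37 deg C. Luminescence was then read.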
ClpP mod – qHTS Assay for Activators of ClpP; ATP-dependent Clp protease proteolytic subunit (Bacillus subtilis (strain 168)), P80244; purified B. subtilis ClpP, FRET peptide cleavage, 20 min; Potency, µM (series often up to 57.5 µM); 1.9% of 340,000 active; active = well fitted falling curve with a large enough effect; inconclusive = small, poorly fitted or top-dose-only effect; inactive = no such curve, though single readings can be large or run the other way; also: the source files actives as falling curves though it sought activators and does not explain the sign; nearly all actives have a fitted effect of over 65% in size
Target sequence (P80244 whole entry, looked up): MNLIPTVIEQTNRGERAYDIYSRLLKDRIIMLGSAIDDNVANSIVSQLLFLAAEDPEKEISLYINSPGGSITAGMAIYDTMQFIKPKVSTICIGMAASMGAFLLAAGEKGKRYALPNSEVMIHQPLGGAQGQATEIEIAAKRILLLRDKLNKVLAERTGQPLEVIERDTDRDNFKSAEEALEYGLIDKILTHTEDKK
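ClpP 10 microg/mL final, pH 8 Tris/KCl buffer with BSA, glycerol, Tween-20; compound pinned in; FRET-FV substrate; RT 20 min; Ex320/Em430; ΔFRET vs ADEP 5.8 microM, DMSO, no enzyme.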
LDHA inh – qHTS assay for inhibitors of human lactate dehydrogenase | L-lactate dehydrogenase A chain (Homo sapiens), P00338 | purified LDHA, NADH/diaphorase-resazurin fluorescence; active compounds read low | activity change, % (values are at about 110 or 230 µM) | 0.15% of 480,000 active | AID 1347041, 2019; in the data active = activity change below about -30%; inconclusive = mostly about -25% to -30%
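Human LDH5 at 2 nM final in Tris HCl pH 7.4 with 0.06 mM NADH and 0.2 mM pyruvate, reacted 5 minutes at room temperature. Remaining NADH coupled via diaphorase/resazurin; resorufin fluorescence read at 0 and 20 minutes, normalized to enzyme-free and DMSO wells.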
GLP-1R agonist – qHTS of GLP-1 Receptor Agonists | 0.007% of 380,000 active | Potency, µM (doses to about 45.6 µM), actives largely listed as activators | HEK293 GLP-1R CRE-luciferase, luminescence, 4-6 h; cells express a hypersensitive GLP-1R form | Glucagon-like peptide 1 receptor (Homo sapiens), P43220
Each line names hits and unclear results; the compound was inactive in the other large screens. Most compounds without a hit are left out; they make up all but 2.9% or so of the library. Unless noted, calls follow the shape of the dose curve; as a rule, active = well fitted curve in the direction sought with a large enough effect; inconclusive = small, poorly fitted or top-dose-only effect, or another doubt; inactive = no such curve, though single readings can be large; an effect the other way counts as inactive or inconclusive.

CCCC(=O)NC(c1ccc2c(c1)OCO2)c1cc(Cl)c2cccnc2c1O (configuration not stated)	GLP1R inv ag 4µM
O=C(O)c1ccc(-n2c(/C=C/c3cccc(O)c3)nc3ccccc3c2=O)cc1	none (no result: HEK293 tox, p53 reactivation, GLP1R inv ag, ClpP mod, GLP-1R agonist)
CCCn1c(C)nc2c(c1=O)c1nc3ccccc3nc1n2CCC1=CCCCC1	ClpP mod 31.6µM
C(=C\c1ccccc1)/CN(C/C=C/c1ccccc1)CC1CCCO1 (configuration not stated)	none (no result: HEK293 tox, p53 reactivation, GLP1R inv ag, ClpP mod, GLP-1R agonist)
Cc1cc(=O)oc2c1ccc1oc(/C(=N/O)c3ccccc3)c(C)c12	HEK293 tox inconclusive, GLP1R inv ag inconclusive, ClpP mod inconclusive
Cc1ccccc1OCCNC(=O)CNC(=O)c1ccccc1O	ClpP mod 28.2µM
C#CCOc1ccccc1CNC1CCN(Cc2ccccc2)CC1	GLP1R inv ag inconclusive, LDHA inh -31
Cc1ccc(CSc2ncnc3c2cnn3-c2ccccc2)cc1	ClpP mod 25.1µM
COc1ccc(C(CNC(=O)c2cccc(S(=O)(=O)Nc3ccc(F)cc3)c2)N2CCCC2)cc1 (configuration not stated)	GLP1R inv ag 10µM (no result: p53 reactivation)
CCC(C)c1ccc2oc(-c3ccc(NC(=O)Cn4cnc5c(=O)n(C)c(=O)n(C)c54)cc3)nc2c1 (configuration not stated)	p53 reactivation inconclusive, ClpP mod 11µM
Cc1cccc(NC(=O)c2ccc(-c3nc(CSc4ccccc4)c(C)o3)cc2)c1C	none (no result: p53 reactivation, GLP-1R agonist)
CC(=O)N1CCN(C(=O)c2ccc(-c3ccccc3Cl)o2)CC1	p53 reactivation inconclusive
Cc1ccc(Cn2c(C3CCCN3c3nc(C)cs3)nc3cc(C(F)(F)F)ccc32)cc1 (configuration not stated)	GLP1R inv ag 10µM (no result: p53 reactivation)
COCCNC(=O)Cc1c(C)c2c(cc(C)c3c(C(C)(C)C)coc32)oc1=O	HEK293 tox inconclusive, GLP1R inv ag inconclusive, ClpP mod 14µM
Cc1cc(C)c(S(=O)(=O)Nc2ccc3c4c(cccc24)CC3)c(C)c1	GLP1R inv ag 4.5µM
Cc1cccc2cc(COC(=O)C(C)C)c(=O)[nH]c12	none
CN(C)S(=O)(=O)c1ccc(NC(=O)Cn2c(-c3ccccc3)noc2=O)cc1	none
COc1cc([N+](=O)[O-])ccc1NC(=O)NCC1CCN(Cc2ccc(Cl)cc2)CC1	HEK293 tox inconclusive, GLP1R inv ag 10µM
O=C(Nc1ccccc1C(=O)O)/C(=C/c1ccc(Cl)cc1Cl)NC(=O)c1ccco1	ClpP mod 35µM
C=C(CC1([C@@H](NP(=O)(c2ccccc2)c2ccccc2)[C@H]2C[C@@H]2CCCC)CC1)c1ccccc1	GLP1R inv ag 2.51µM
CCc1nnc2sc(-c3ccc(NC(=O)c4ccc5c(c4)OCCO5)cc3)nn12	ClpP mod 28µM
CCN(CC)C(=O)c1sc2c(c1C)c(=O)n(CCc1ccccc1)c(=O)n2Cc1cccc(Cl)c1	GLP1R inv ag inconclusive (no result: p53 reactivation, GLP-1R agonist)
COc1ccc(CC(=O)Nc2cccc(-c3cn4ccccc4n3)c2)cc1	ClpP mod 20µM
C=C[C@@]1(C)CC(=O)[C@]2(O)[C@@]3(C)[C@@H](O)CCC(C)(C)[C@@H]3[C@H](OC(C)=O)[C@H](O)[C@@]2(C)O1	GLP-1R agonist 7.94µM (no result: p53 reactivation)
NC(=O)c1ccccc1N=Cc1cccnc1	none (no result: p53 reactivation, ClpP mod)
NC(=O)c1ccc(N2CCN(c3ccccc3F)CC2)c([N+](=O)[O-])c1	none (no result: ClpP mod)
COc1ccc(Cl)cc1-c1cc(C(=O)NCc2cccc(Cl)c2)[nH]n1	GLP1R inv ag 3.16µM (no result: p53 reactivation)
O=C(Cc1cccs1)NC1(C(=O)NC2CCCC2)CCCCC1	ClpP mod 25.1µM
O=C(Nc1ccc(F)c(F)c1)c1cc(S(=O)(=O)NCc2ccc3c(c2)OCO3)ccc1F	GLP1R inv ag inconclusive (no result: p53 reactivation, GLP-1R agonist)
Cc1cc2oc(=O)c(CC(=O)NCCCO)c(C)c2c2occ(C(C)(C)C)c12	HEK293 tox inconclusive
O=C(CN1CCN(c2ccccc2)CC1)N1N=CCC1c1ccccc1 (configuration not stated)	none
N#CC1c2ccccc2-c2ccccc2N1C(=O)c1ccccc1 (configuration not stated)	GLP1R inv ag 7.1µM (no result: p53 reactivation)
COc1cc(/C=C2/C(=O)NN(c3cccc(Cl)c3)C2=O)cc(OC)c1O	GLP1R inv ag 2.8µM (no result: p53 reactivation)
O=C1OCC=C1NNC(=O)c1cccnc1	none
O=S(=O)(NCC(c1ccco1)N1CCCCC1)c1ccccc1C(F)(F)F (configuration not stated)	GLP1R inv ag 10µM
COc1ccc(C2C(C#N)=C(SCc3ccccc3)NC3=C2C(=O)CC(C)(C)C3)cc1OC (configuration not stated)	none (no result: HEK293 tox, p53 reactivation, GLP1R inv ag, ClpP mod, GLP-1R agonist)
N#Cc1ccc(-c2ccco2)nc1SCc1ccccc1	ClpP mod 10µM
O=C(Nc1ccccc1I)c1cc2ccccc2oc1=O	none (no result: HEK293 tox, p53 reactivation, GLP1R inv ag, ClpP mod, GLP-1R agonist)
CCCCC1=CC2=C(c3ccco3)C(=O)C(C)(OC(=O)c3ccc(OC)cc3)C(=O)C2=CN1Cc1ccc(OC)cc1 (configuration not stated)	none (no result: HEK293 tox, GLP1R inv ag, ClpP mod, LDHA inh, GLP-1R agonist)
COc1ccc(-c2nc3ccccn3c2NCc2ccc3c(c2)OCO3)cc1	GLP1R inv ag inconclusive, ClpP mod inconclusive
CSc1nn(Cc2cccc(F)c2)c(N(C(C)=O)C(C)=O)c1S(=O)(=O)c1ccccc1	GLP1R inv ag inconclusive, LDHA inh -32 (no result: p53 reactivation)
CCCCCn1c(=O)[nH]c2cc(C(=O)NCCN3CCOCC3)ccc2c1=O	GLP1R inv ag inconclusive, ClpP mod 28µM (no result: p53 reactivation)
Cc1ccc(C(=O)NC(NCc2ccccc2)C(Cl)(Cl)Cl)cc1 (configuration not stated)	ClpP mod 14µM
ClC(Cl)c1nnc(-c2ccccc2)c(-c2c[nH]c3ccccc23)n1	GLP1R inv ag inconclusive, ClpP mod 25µM
COc1ccccc1C(=O)NCCC(=O)NNC(=O)c1ccccc1O	ClpP mod 25.1µM
Cc1ccc(C=Nc2ccccc2C(=O)Nc2ccccc2)cc1	ClpP mod 28µM
O=C(COc1ccc(C(=O)c2ccccc2)cc1)NC1CCCCC1	none
c1ccc(-c2ccccc2OCCCN2CCOCC2)cc1	LDHA inh -30
CN(C)CCOc1ccccc1-c1ccccc1	LDHA inh inconclusive
COc1ccccc1-c1nnc(NC(C)=O)s1	p53 reactivation inconclusive, ClpP mod 28µM
